Source: PubChem
Rows were chosen to be rich in hits. Some 3.5% of all compounds tested hit in one or more screens of this group.
MITF inh: MITF inhibitors, primary screen, biochemical, AlphaScreen, human. AlphaScreen MITF homodimerization, bead proximity signal. AID 1259374, 2018. 650,000 tested, 0.91% active. inhibition, % at 2.6 µM; in the data active means inhibition above about 50%;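 further: 0% = vehicle wells with protein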
Target sequence (O75030 whole entry, looked up): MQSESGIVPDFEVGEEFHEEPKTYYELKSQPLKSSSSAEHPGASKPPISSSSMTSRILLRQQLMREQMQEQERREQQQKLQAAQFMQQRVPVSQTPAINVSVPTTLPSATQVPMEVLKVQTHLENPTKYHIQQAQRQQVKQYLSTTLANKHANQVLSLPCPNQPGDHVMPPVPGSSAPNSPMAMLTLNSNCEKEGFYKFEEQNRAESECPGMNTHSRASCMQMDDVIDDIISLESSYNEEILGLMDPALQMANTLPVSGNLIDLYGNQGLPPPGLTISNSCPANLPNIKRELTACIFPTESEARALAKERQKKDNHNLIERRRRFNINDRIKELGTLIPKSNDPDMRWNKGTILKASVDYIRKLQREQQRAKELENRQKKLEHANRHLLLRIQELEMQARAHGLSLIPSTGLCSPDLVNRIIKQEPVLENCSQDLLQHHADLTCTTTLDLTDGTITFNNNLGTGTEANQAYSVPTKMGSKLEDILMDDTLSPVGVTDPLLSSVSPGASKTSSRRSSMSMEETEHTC
TEAD-YAP inh: TEAD-YAP interaction inhibition, primary screen, TEAD-YAP interaction inhibitor project, luminescence, HEK-TIYL cells; TEAD-Gal4/YAP UAS-luciferase luminescence; inhibition, % at 9.12 µM; 640,000 tested, 1.4% active; AID 1259422, 2018; in the data active means inhibition above about 32%;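 further: 0% = median of test compound wells and 100% = reference inhibitor wells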
GPR151 ag: activators of human GPR151, primary screen, cell-based, PathHunter beta-arrestin, luminescence; PathHunter beta-arrestin GPR151 cells; 650,000 tested, 1% active; activation, % at 11.2 µM; G-protein coupled receptor 151 (Homo sapiens), Q8TDV0; in the data active means activation above about 4.9%;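 further: 0% = median of compound wells and 100% = cells with positive control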
FBW7 activator: FBW7 E3 ligase activators, primary screen, biochemical, AlphaScreen, human | 650,000 tested, 0.13% active | normalized activity (activation), % at 26.1 µM | F-box/WD repeat-containing protein 7 (Homo sapiens), Q969H0 | AlphaScreen FBW7–phospho-cyclin E peptide binding, activator screen; in the data active means normalized activity above about 1.9%;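 further: purified mutant Fbw7 with reduced substrate affinity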
MITF inh conf: MITF inhibitors, retest of hits, confirmation, biochemical, AlphaScreen, triplicate. inhibition, % at 2.6 µM. shares compounds with MITF inh. AlphaScreen MITF homodimerization, biotin/His-MITF beads. 4,700 tested, 16% active;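 active means inhibition above a cutoff derived from the DMSO control wells, cut at about 28% in these data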;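 further: 0% = MITF dimer wells with DMSO only; inhibitors lower the bead chemiluminescence by keeping MITF from dimerizing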
AlphaScreen intf2: AlphaScreen optical interference compounds, counter-screen for MITF inhibitor project, biochemical, triplicate; shares compounds with MITF inh; LysRS AlphaScreen counterscreen, signal interference; inhibition, % at 2.6 µM; 4,700 tested, 7.6% active;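 active means inhibition above a cutoff derived from the DMSO control wells, cut at about 30% in these data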
Active calls of the source: *; / = not tested or not shown.

SMILES	MITF inh	TEAD-YAP inh	GPR151 ag	FBW7 activator	MITF inh conf	AlphaScreen intf2
COc1cc(-c2ccc(OCCCN(C)C)nc2)cc(OC)c1OC	2.9	-0.1	-0.3	0.0	/	/
Cn1c(-c2ccc(Cl)cc2)cnc1NCc1ccc(C#N)cc1	53.9*	-7.0	-0.6	0.2	-10.2	-12.9
Cc1cccc(OCCCC(=O)Nc2nccs2)c1	-4.7	3.8	1.8	0.0	/	/
CN(C)C=Nc1cc2c(cc1[N+](=O)[O-])OCCO2	51.0*	-6.6	0.7	0.4	8.6	7.4
O=c1[nH]c2ccccc2nc1/C=C(\O)C(F)F	14.4	4.3	-0.1	-0.1	/	/
O=C(c1cccnc1)N1CCN(Cc2ccc(Br)cc2)CC1	69.5*	6.5	3.2	-0.5	-4.9	-4.4
CCCCN(CC)C(=O)CSc1nc2n[nH]c(C)c2c(=N)n1-c1cccc(OC)c1	24.7	23.6	-0.9	0.8	/	/
COc1cc(CN2CCN(Cc3ccccc3C(F)(F)F)CC2)cc(OC)c1O	67.7*	-1.1	-1.4	0.1	1.6	23.3
COc1ccccc1-n1c(SCC(=O)NNC=O)nnc1-c1ccc(C)cc1	83.6*	-45.9	-1.9	0.0	5.4	7.7
CC1(C)Cc2cccc(OCc3ccc(C(=O)NCc4ccncc4)cc3)c2O1	58.6*	14.5	1.8	-0.2	-11.0	1.6
CCOc1ccccc1NC(=O)c1ccc(F)c(S(=O)(=O)N2CCN(c3ccccc3F)CC2)c1	-2.9	0.6	-0.9	-0.2	/	/
COc1cc(/C=C(\C#N)C(=O)Nc2ccc(Cl)cc2)cc([N+](=O)[O-])c1O	23.4	7.9	-1.2	0.9	/	/
COc1ccccc1NC(=O)CSc1nnc(CNC(=O)c2ccc(C)cc2)n1C	-16.1	8.9	1.2	0.0	/	/
COc1ccc(-c2cc(C3CC3)nc(SCC(N)=O)c2C#N)cc1	51.5*	13.9	-0.8	-0.2	-3.6	-5.1
CC1=CC(C)(C)N(C(=O)CNCCN2CCOCC2)c2cc(C)ccc21	58.8*	5.0	-0.2	0.2	8.9	23.2
Cc1ccc(S(=O)(=O)c2cnc(=S)[nH]c2N)cc1	-8.5	0.6	-1.3	-0.3	/	/
CC(C)(C)NS(=O)(=O)c1cc(C(=O)Nc2ccc(Cl)c(Cl)c2)ccc1F	-0.8	21.7	-6.7	-0.1	/	/
COc1ccc(C(CNC(=O)c2ccc3c(c2)OCO3)N2CCN(C)CC2)cc1 (centres undefined)	2.1	2.9	-0.9	-0.1	/	/
COc1ccc(CN2CCC(N3CCN(c4ccccc4)CC3)CC2)c(OC)c1	59.9*	17.8	-0.7	-0.1	-9.1	-1.1
O=C(NCc1cccs1)c1ccc(CNS(=O)(=O)c2ccc(F)cc2)cc1	0.0	-2.5	-0.3	0.1	/	/
CN1CCCN(Cc2cc(F)ccc2F)CC1	69.6*	12.1	-1.0	0.9	-2.6	2.1
Cc1cnc(N2CCN(c3ccccn3)CC2)nc1NCCc1ccc(O)cc1	-4.5	3.0	-1.0	-0.1	/	/
Cc1nn2c(N)cc(-c3ccccc3)nc2c1-c1ccc(Cl)cc1	-21.9	2.1	-0.9	0.3	/	/
CCOc1ccccc1CN1CCC(N2CCC(C)CC2)CC1	70.5*	-0.1	-0.9	0.1	15.8	17.5
CCOc1cccc2c1OC(c1ccccc1Cl)N1N=C(c3ccc(C)o3)CC21 (centres undefined)	-5.0	-22.7	-1.1	0.0	/	/
SMILES	MITF inh	TEAD-YAP inh	GPR151 ag	FBW7 activator	MITF inh conf	AlphaScreen intf2
CC1CCCC(N2CCN(Cc3ccc(Cl)cc3)CC2)C1 (centres undefined)	72.7*	10.4	-0.2	-0.1	-7.8	-1.9
CC1(C)C(=O)NCCN1C(=O)C1CCN(S(=O)(=O)c2ccc(F)cc2)CC1	68.5*	-0.2	-0.8	0.2	-7.7	-5.1
Cc1cc(N2C(=O)C3C4C=CC(C5CC45)C3C2=O)c([N+](=O)[O-])cc1C (centres undefined)	20.3	4.7	-0.9	0.0	/	/
COC(=O)c1ccc(Oc2ncnc3sc(C)c(C)c23)cc1	-2.1	-13.7	1.3	0.0	/	/
CCc1ccccc1NC(=O)CCCn1nc([N+](=O)[O-])c(Br)c1C	-3.1	-0.8	-0.2	0.1	/	/
Cc1ccc(C(C)C)c(OCCN(C)C)c1	53.7*	9.4	-1.4	0.4	6.3	-0.9
O=C(COC(=O)CNC(=O)C1CCCCC1)Nc1ccc2c(c1)OC(F)(F)O2	35.8	2.6	-0.3	-0.1	/	/
CCCCc1nc(SCc2cccnc2)c2c(=O)n(C)c(=O)n(C)c2n1	-10.5	7.8	1.5	-0.2	/	/
CCCOC(=O)C(C)Nc1n[nH]c(=S)[nH]c1=O (centres undefined)	55.1*	-3.4	-0.5	-0.8	-1.4	20.1
O=C(c1ccccc1F)N1CCN(S(=O)(=O)c2ccc(F)cc2)CC1	62.8*	3.9	-0.3	-0.1	0.3	11.7
Fc1ccccc1OCCCN1CCN(Cc2ccccc2)CC1	64.1*	4.6	-1.2	0.7	6.2	16.1
C=CCNC(=O)/C(C#N)=C/c1ccc(C#N)cc1	8.7	-6.2	-0.3	0.1	/	/
O=C(NNC(=S)Nc1ccccc1C(F)(F)F)c1ccccn1	112.9*	-37.2	-2.1	-0.8	103.6*	100.2*
CCOC(=O)C1=C(c2ccccc2)OC(N)=C(C#N)C1c1ccc(C)cc1 (centres undefined)	6.8	-5.2	-0.5	0.0	/	/
O=C(CN1CCN(Cc2ccccc2)CC1)N1CCCc2ccccc21	72.0*	18.7	-2.1	-0.4	-3.3	2.3
CC(C)(C)C(=O)CN1C(=O)COc2ccccc21	67.0*	-21.4	3.1	-0.4	11.5	8.2
Cc1cccc(C)c1NC(=O)C(Cc1c[nH]c2ccccc12)NC(=O)OC(C)(C)C (centres undefined)	62.6*	-1.5	1.3	0.0	9.4	11.1
COc1cccc(CN2CCN(Cc3cccnc3)CC2)c1OC	76.4*	7.0	-0.6	0.0	5.5	11.4
COc1ccc(C(=O)Nc2cc(C(=O)N(C)Cc3ccccc3)ccc2N2CC3CC(C2)c2cccc(=O)n2C3)cc1 (centres undefined)	86.8*	-5.3	-0.6	0.3	13.4	-6.5
CCOC(=O)C1=C(C)N(C)C(=O)NC1c1ccccc1Cl (centres undefined)	1.8	-2.0	-1.7	0.0	/	/
CCOc1ccc(C2Nc3ccccc3C(=O)N2c2ccc(F)c(Cl)c2)cc1 (centres undefined)	13.5	-46.4	-6.4	0.1	/	/
COc1ccc(CN2CCN(Cc3ccccc3F)CC2)c(OC)c1	81.1*	5.0	-0.9	0.1	1.3	11.3
COc1ccccc1N1CCN(C(=S)NCCN(C)C)CC1	76.8*	-4.8	-0.3	-0.2	1.0	1.4
